Assay results from PubChem BioAssay (EPA / NIEHS).
Values joined by “and” are separate entries in the source; they are usually repeats but may differ in a detail not shown here. Equal entries are not always repeated. Where a structure was tested more than once in an assay, its records may differ in their call. Active and inactive are the calls of the source. The calls were made as follows: active = hit-call score of the fitted dose curve at least 0.9, where 1 is the maximum; inactive = score below 0.9.

Assays:
[1] = BSK_3C_SRB: Viability Assessment in the BioMAP Diversity Plus: 3C Assay (AID 2283023); details: primary human endothelial cells (HUVEC);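 also: fitted both ways against DMSO so a hit may be signal rise or drop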
Summary of the method: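 Primary human umbilical vein endothelial cells in the 3C system were read 24 h after compound dosing. Total protein was stained with 0.1% sulforhodamine B after 10% TCA fixation and read at 560 nm, with bidirectional fitting against DMSO as baseline.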

[2] = read-out: Matrix Metallopeptidase 1 (MMP1), MMP1 (gene 4312); experiment: BSK_BE3C_MMP1: BioMAP Diversity Plus: BE3C Assay for Matrix Metallopeptidase 1 (MMP1) Biomarker Activity (AID 2283024); details: primary human bronchial epithelial cells; actives raise or lower the signal
Summary of the method: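 ELISA measurement of MMP-1 after 24 h compound exposure of primary human bronchial epithelial cells. Changes in either direction fitted relative to DMSO; parallel SRB staining checked overt cytotoxicity.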

[3] = read-out: Pselectin, SELP (gene 6403); experiment: BSK_4H_Pselectin: BioMAP Diversity Plus: 4H Assay for Pselectin Biomarker Activity (AID 2283026); details: primary human endothelial cells (HUVEC); actives raise or lower the signal
Summary of the method: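 ELISA of surface P-selectin on HUVEC, 24 h after dosing, with parallel SRB staining (0.1% after 10% TCA fixation, 560 nm) for overt cytotoxicity. Activity fitted in both directions relative to DMSO.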

[4] = BSK_4H_SRB: Viability Assessment in the BioMAP Diversity Plus: 4H Assay (AID 2283027); details: primary human endothelial cells (HUVEC);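 also: cells exposed to compound for 24 h before staining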;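 as to AC50: curves fitted both ways versus DMSO so AC50 may be loss or gain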
Summary of the method: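 Cytotoxicity read-out in primary human endothelial cells: after 24 h compound exposure, cells were TCA-fixed (10%), stained with 0.1% SRB and absorbance taken at 560 nm. Values fitted in both directions relative to DMSO.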

[5] = BSK_BE3C_SRB: Viability Assessment in the BioMAP Diversity Plus: BE3C Assay (AID 2283028); details: primary human bronchial epithelial cells;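 as to AC50: fitted both ways so AC50 may mark signal gain or loss versus DMSO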
Summary of the method: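 Human primary bronchial epithelial cells were exposed to test chemicals for 24 h. Total protein in parallel cultures was then measured by staining with 0.1% sulforhodamine B after 10% TCA fixation, with absorbance read at 560 nm. Activity was fitted bidirectionally against DMSO.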

[6] = read-out: Thrombomodulin, THBD (gene 7056); experiment: BSK_3C_Thrombomodulin: BioMAP Diversity Plus: 3C Assay for Thrombomodulin Biomarker Activity (AID 2283029); details: primary human endothelial cells (HUVEC); actives raise or lower the signal
Summary of the method: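 ELISA measurement of thrombomodulin on HUVEC surface 24 h after chemical dosing; activity fitted in both directions relative to DMSO vehicle.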

[7] = read-out: Urokinase-type plasminogen activator receptor (uPAR), PLAUR (gene 5329); experiment: BSK_4H_uPAR: BioMAP Diversity Plus: 4H Assay for Urokinase-type plasminogen activator receptor (uPAR) Biomarker Activity (AID 2283030); details: primary human endothelial cells (HUVEC); actives raise or lower the signal
Summary of the method: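 Primary human umbilical vein endothelial cells were exposed to chemical for 24 h before cell-surface uPAR was quantified by ELISA. Activity was fitted bidirectionally against the DMSO negative control baseline.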

[8] = read-out: Human Leukocyte Antigen - DR isotype (HLADR), HLA-DRA (gene 3122); experiment: BSK_BE3C_HLADR: BioMAP Diversity Plus: BE3C Assay for Human Leukocyte Antigen - DR isotype (HLADR) Biomarker Activity (AID 2283032); details: primary human bronchial epithelial cells; actives raise or lower the signal
Summary of the method: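 Cell-surface HLA-DR ELISA readout at 24 h after dosing in the BE3C primary human lung bronchial epithelial system; gain or loss of signal against DMSO, with parallel sulforhodamine B staining of total protein for overt cytotoxicity.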

[9] = BSK_3C_Vis: BioMAP Diversity Plus: 3C Assay for Morphology Visualization (AID 2283025); details: primary human endothelial cells (HUVEC);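 also: fitted both ways so gain or loss versus DMSO counts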;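 as to AC50: light microscopy image of cell morphology used as background control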
Summary of the method: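 Light-microscopy visualization of HUVEC cultures at 24 h post-treatment, with DMSO as baseline for bidirectional fitting.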

[10] = read-out: Vascular endothelial growth factor receptor 2 (Homo sapiens) (UniProt P35968); experiment: BSK_4H_VEGFRII: BioMAP Diversity Plus: 4H Assay for Vascular endothelial growth factor receptor 2 (VEGFR2) Biomarker Activity (AID 2283031); details: primary human endothelial cells (HUVEC); actives raise or lower the signal;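 as to AC50: cell-surface VEGFR2 protein level quantified by ELISA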
Summary of the method: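 Primary human umbilical vein endothelial cells in the BioMAP 4H system were dosed with test chemical, and 24 h later VEGFRII was measured by ELISA. Activity was fitted bidirectionally against DMSO as negative control and baseline.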

Measured: AC50

Oc1c(Cl)cc(Cl)cc1Sc1cc(Cl)cc(Cl)c1O
active: [1] 15.7 µM and 13.3 µM | [3] 5.81 µM and 4.28 µM | [4] 23.9 µM and 23.7 µM | [5] 5.25 µM and 5.18 µM | [6] 11.1 µM | [7] 20 µM and 9.97 µM | [8] 3.56 µM and 3.35 µM
inactive: [2] | [6]

O=C1c2ccc(O)c(O)c2C(=O)c2c(O)ccc(O)c21
not listed: [10]
inactive: all other assays above

CC[N+](CC)(CC)Cc1ccccc1
not listed: [10]
inactive: all other assays above

COCN(COC)c1nc(N(COC)COC)nc(N(COC)COC)n1
not listed: [10]
inactive: all other assays above

N=C(N)c1ccc(OCCCCCOc2ccc(C(=N)N)cc2)cc1
active: [9] 8.61 µM | [3] 7.2 µM | [7] 3.47 µM | [8] 22.7 µM
not listed: [10]
inactive: all other assays above

Clc1ccc(Nc2nnc(Cc3ccncc3)c3ccccc23)cc1
not listed: [1] | [10]
inactive: all other assays above

O=C1OC2(c3ccccc31)c1cc(I)c(O)c(I)c1Oc1c2cc(I)c(O)c1I
inactive: [4]
active: [1] 12 µM | [2] 3.22 µM | [9] 22.5 µM | [3] 12 µM | [6] 7.01 µM | [7] 8.51 µM | [8] 4.33 µM

Cc1cccc2c1ccc1ccccc12
not listed: [10]
inactive: all other assays above

CN(C)c1ccc(C(=C2C=CC(=[N+](C)C)C=C2)c2ccccc2)cc1
inactive: [6]
active: [1] 0.055 µM | [9] 0.00948 µM | [3] 0.0138 µM | [4] 52.7 nM | [5] 2.72 µM | [7] 0.00549 µM | [8] 0.0162 µM

CN(C)CCOC(c1ccccc1)c1ccccc1
active: [3] 3.97 µM | [7] 2.27 µM
not listed: [10]
inactive: all other assays above

CCCCCCCCCCCC
active: [1] 31.1 µM and 30.4 µM | [6] 36.5 µM | [10] 28 µM | [8] 5.83 µM and 5.29 µM
inactive: [2] | [3] | [4] | [5] | [6] | [7] | [10]

C=CC(=O)OCCC(F)(F)C(F)(F)C(F)(F)C(F)(F)C(F)(F)C(F)(F)C(F)(F)C(F)(F)F
not listed: [9] | [10]
inactive: all other assays above

CCCCC=O
not listed: [10]
inactive: all other assays above

CN(Cc1cnc2nc(N)nc(N)c2n1)c1ccc(C(=O)N[C@@H](CCC(=O)O)C(=O)O)cc1
not listed: [10]
inactive: all other assays above

CCCCCCCCCCCCOS(=O)(=O)O
active: [5] 32.6 µM | [8] 26.2 µM
not listed: [1] | [10]
inactive: all other assays above
